# Screens deposited in PubChem by National Center for Advancing Translational Sciences (NCATS).
# HCMV inh: human cytomegalovirus inhibition | 410,000 tested, 4.5% active | activity change, negative = inhibition, % at 57.5 µM | HFF cells, HCMV-luciferase reporter, 72 h; active compounds read low; in the data active = activity change below about -60%; inconclusive = no clear call, values can overlap the other calls; inactive = above about -39%
#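 Cell-based, HFFs, 1000 cells/well, 16 h 37C; cpds in DMSO + HCMV-luc, MOI 1 PFU/cell; 72 h 37C; OneGlo luminescence after 5 min RT; norm. to buffer vs Salinomycin 10uM.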
# Vaccinia mCherry: vaccinia inhibition (mCherry reporter) | Potency, µM (titrated, usually from 36.5 µM), usual class: inhibitors | 310,000 tested, 0.63% active | Vaccinia virus mCherry reporter infection, fluorescence; calls by dose curve; tested in A549 cells; note: nearly all actives have a fitted effect of over 35% in size
# Lassa entry inh: blocks Lassa virus binding to or entry into cells | Potency, µM (top dose mostly 37.9 µM), usual class: inhibitors | Lassa virus pseudotype entry inhibition, cell reporter | 300,000 tested, 1.2% active; calls by dose curve; tested in HEK293 cells; note: nearly all actives have a fitted effect of over 50% in size
# FMDV inh: antivirals against foot and mouth disease virus; FMDV antiviral cell-based qHTS; Potency, µM (titrated, usually from 57.9 µM), hits mostly inhibitors; 410,000 tested, 1.2% active; AID 1159524; calls by dose curve; tested in HEK293T cells; note: read-out not given here; nearly all actives have a fitted effect of over 45% in size
# Vaccinia Venus: vaccinia inhibition (Venus reporter). Vaccinia virus Venus reporter expression, fluorescence. Potency, µM (series often up to 36.5 µM), hits mostly inhibitors. 330,000 tested, 0.46% active; calls by dose curve; tested in A549 cells; note: nearly all actives have a fitted effect of over 30% in size
# MARV entry inh: blocks Marburg virus binding to or entry into cells; Marburg virus pseudotyped entry inhibition, cell reporter; Potency, µM (highest dose often 37.8 µM), most hits filed as inhibitors; 300,000 tested, 1.8% active; AID 540276; calls by dose curve; tested in HEK293 cells
# Numbers stand for hits; – = inactive; ? = inconclusive; · = no result given; + = active, no number; [ ] = dose if it differs, or a comment. Compounds with a hit are over-represented: about 6.5% of the library has one in this group of screens.
SMILES,HCMV inh,Vaccinia mCherry,Lassa entry inh,FMDV inh,Vaccinia Venus,MARV entry inh
O=C(c1csnn1)N1CCC[C@@]2(CCN(c3ncccn3)C2)C1,·,·,·,–,·,·
O=C(c1cnc(N2CCN(c3ncccn3)CC2)c2ccccc12)N1CCN(c2ccccn2)CC1,?,?,11µM,28µM,–,?
COc1ccc(C)cc1S(=O)(=O)N1CCN(C(=O)c2ncoc2-c2ccc(F)cc2)CC1,–,–,–,?,–,–
COCCN1C(=O)CS/C1=C(/C#N)C(=O)NCc1ccco1,-83.6,–,–,–,–,–
Cc1ccccc1Cc1c(C)nc2c(-c3ccccc3)c(C)[nH]n2c1=O,–,?,?,?,–,?
COc1ccc(NC(=O)C2Cc3c(-c4ccccc4Oc4ccccc4)ccnc3O2)cn1 (stereo unspecified),–,–,·,–,–,·
Cc1ncc2c(c1CNS(=O)(=O)N(C)C)CCN(C(=O)c1ccc(F)cc1Cl)C2,·,–,·,–,–,·
O=C(NC1CCCCCCC1)C1c2ccccc2C(=O)N1Cc1cccs1 (stereo unspecified),–,–,?,–,–,–
COc1ccc(Cn2cnc3cnc(-c4cc(OC)c(OC)c(OC)c4)cc32)cc1OC,–,·,·,·,·,·
COc1ccc(C(=O)NCc2c(C)oc(C)c2C(=O)O)cc1,–,–,?,–,–,–
CCOc1ccccc1NC(=O)CSc1nc2c(oc3ccccc32)c(=O)n1-c1ccc(F)cc1,–,–,·,–,–,?
CCCOc1ccc(-c2nnc(-c3cccs3)o2)cc1,–,·,2µM,–,–,–
CC1CCN(CCC(=O)Nc2ccc(Br)cc2)CC1,-68,–,–,·,–,?
O=C(/C=C/c1ccc(F)cc1)NC(=S)N1CCCCC1c1cccnc1 (stereo unspecified),–,?,–,–,–,–
NNC(=O)C1CC1c1ccc(Cl)cc1 (stereo unspecified),–,–,2.6µM,–,–,–
C/C(=N\NC(=S)Nc1ccc(F)cc1)c1ccc2c(c1)OCCO2,–,–,?,–,?,1µM
COc1ccccc1N1CCN(C2CCCN(C(=O)CCC(=O)N(C)C)C2)CC1 (stereo unspecified),–,–,–,–,–,–
O=C(c1cccc(S(=O)(=O)Nc2ccc(Br)cc2)c1)N1CCCC1,–,–,–,–,–,–
O=C(CSc1nc2ccccc2[nH]1)Nc1nc(-c2cccc(Br)c2)cs1,–,–,–,–,–,–
O=C(COC(=O)CCC(=O)c1cccs1)Nc1cccc(F)c1,–,·,·,–,·,·
c1ccc(-c2csc(=Nc3cccnc3)n2CC2CCCO2)cc1 (stereo unspecified),–,–,–,–,–,?
c1ccc2c(C[C@@H]3CNCCN3CC3CCCCC3)cccc2c1,-63,?,·,–,?,·
O=C(CCl)N1N=C(c2cccs2)CC1c1ccco1 (stereo unspecified),-97.4,?,?,15.8µM,–,?
Cc1ccc2nc(-c3ccccc3)nn2c1,–,–,1.1µM,11µM,–,8.9µM
O=C1CCNc2cc3ccccc3cc21,·,22.4µM,–,–,?,–
SMILES,HCMV inh,Vaccinia mCherry,Lassa entry inh,FMDV inh,Vaccinia Venus,MARV entry inh
Cc1ccc(Cn2ccc(NC(=O)c3nn(C)cc3[N+](=O)[O-])n2)cc1,-77,?,–,–,–,?
COc1ccc(-c2cc(C(=O)Nc3c(C)nn(Cc4ccc(Cl)cc4)c3C)no2)cc1,?,·,–,?,·,23.1µM
CCCCCN(C(=O)CN1CCC(Cc2ccccc2)CC1)c1c(N)n(CCCC)c(=O)[nH]c1=O,–,–,?,–,–,10µM
CCC1(O)CC2CN(CCc3c([nH]c4ccccc34)C(C(=O)OC)(c3cc4c(cc3OC)N(C=O)C3C(O)(C(=O)OC)C(OC(C)=O)C5(CC)C=CCN6CCC43C65)C2)C1 (stereo unspecified),-87.8,?,?,–,?,?
Cc1nc2sccn2c1CN1CCOc2ccc(CN3C[C@@H](C)O[C@@H](C)C3)cc2C1,·,–,·,?,–,·
Cc1ccc(NC(=O)CC2CC2)cc1-c1ccc(C(=O)NCC2CC2)cc1,·,·,3.97µM,·,·,·
Cn1c2c(c(=O)n(C)c1=O)[C@@](NC(=O)C(C)(C)C)(C(F)(F)F)C(=O)N2,·,·,·,·,·,–
CC(=O)Nc1ccc(NC(=S)NC(=O)/C=C/c2ccc(Cl)cc2)cc1,–,–,–,–,–,?
COCCNC(=O)c1oc2ccc3c(c2c1C)C(O)CC(C)(C)O3 (stereo unspecified),–,·,·,–,·,·
Cc1[nH]nc(SCC(=O)N2CCOCC2)c1[N+](=O)[O-],–,–,–,–,–,–
CC1=Nc2ccccc2/C1=C/c1sc(=N)n(-c2nccs2)c1O,·,–[1.46 µM],10µM,?,?,10µM
CC(=O)c1ccc(OC(=O)/C=C/c2ccccc2)cc1,–,·,·,–,·,·
O=S(=O)(Nc1ccc2c(c1)OCCO2)c1cccc2nsnc12,-68,–,–,?,–,–
